# Source: PubChem BioAssay (National Center for Advancing Translational Sciences (NCATS))
# JMJD2A Tudor inh – inhibitors of human JMJD2A Tudor domain; O75164; AlphaScreen JMJD2A-Tudor / H3K4me3 peptide binding; Potency, µM (doses to about 114 µM), hits mostly inhibitors; actives 4.4% (n = 390,000); also: nearly all actives have a fitted effect of over 50% in size
# G9a inh – inhibitors of human histone lysine methyltransferase G9a; G9a H3K9 monomethylation, AlphaScreen, 2 h; Potency, µM (doses to about 102 µM), hits mostly inhibitors; actives 8.8% (n = 350,000); AID 504332; also: nearly all actives have a fitted effect of over 75% in size
# Target sequence (Q96KQ7 913-1193 limits assumed): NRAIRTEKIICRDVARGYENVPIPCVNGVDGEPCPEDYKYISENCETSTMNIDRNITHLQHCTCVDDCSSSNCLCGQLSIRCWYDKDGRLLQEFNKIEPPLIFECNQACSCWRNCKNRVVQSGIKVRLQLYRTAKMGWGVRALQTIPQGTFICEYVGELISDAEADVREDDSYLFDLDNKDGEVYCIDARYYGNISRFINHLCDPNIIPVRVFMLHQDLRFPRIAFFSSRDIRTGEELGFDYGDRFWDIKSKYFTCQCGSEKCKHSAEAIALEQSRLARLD
#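 Readings reflect AlphaScreen signal from monomethyl-H3K9 antibody detection. HMT at 20 nM; substrate b-H3K9 500 nM; cofactor SAM 20 uM; 2 h RT reaction; compounds tested as titrations in qHTS with 15 min preincubation.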
# BAZ2B block – BAZ2B (human) inhibition | Q9UIF8 | Potency, µM (titrated, usually from 114 µM), usual class: inhibitors | actives 4.4% (n = 360,000) | AlphaScreen BAZ2B-H3K14Ac peptide displacement; also: nearly all actives have a fitted effect of over 60% in size
#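 BAZ2B 50 nM plus b-H3(5-23)K14Ac 50 nM, PBS pH 7.4/0.01% Tween-20, 30 min RT; compound added (max 110 uM), 30 min RT; streptavidin donor/Ni-chelate acceptor beads 10 ug/mL final, 20 min dark; AlphaScreen read.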
# PI5P4Ka inh – blocks human PI5P4K alpha kinase activity; P48426; PI5P4Kalpha enzyme, ADP-Glo luminescence, 60 min; hits give low values; max response, %; actives 1.2% (n = 330,000); AID 652105; active = max response of -50% or lower; inconclusive = between -30% and -50%; inactive = -30% or higher; also: value at the top dose of about 77 µM
#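 ADP-Glo luminescence end-point after a 60 min room-temperature kinase reaction. PI5P4Kalpha and substrate in HEPES pH 7.4 buffer with EGTA, 0.1% CHAPS and 5% DMSO; ATP at 5 microM final.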
# HP1b chromo inh – inhibitors of HP1-beta chromodomain binding to methylated histone tails | P83916 | AlphaScreen HP1-beta / biotin-H3K9me3 peptide binding | Potency, µM (top dose mostly 114 µM), hits mostly inhibitors | actives 0.56% (n = 390,000) | AID 540317; also: nearly all actives have a fitted effect of over 70% in size
# Target sequence (P83916 whole entry, looked up): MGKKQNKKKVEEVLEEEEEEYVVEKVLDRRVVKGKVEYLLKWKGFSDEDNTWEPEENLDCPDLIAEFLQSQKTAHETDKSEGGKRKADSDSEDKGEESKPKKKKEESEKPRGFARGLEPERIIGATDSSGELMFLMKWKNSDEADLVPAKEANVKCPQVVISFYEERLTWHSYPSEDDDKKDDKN
#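 HP1-beta protein (50 nM final) preincubated 30 min at room temperature with biotinylated H3(1-18)K9me3 peptide (50 nM) in PBS pH 7.4, 0.01% Tween-20, then compound added for 30 min. AlphaScreen streptavidin donor/nickel chelate acceptor beads (10 ug/mL final), 30 min dark, luminescence read.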
# PLK1 PBD block – PLK1 (human) polo-box domain binding inhibition | Plk1 PBD binding of FITC phosphopeptide, fluorescence polarization | Potency, µM, hits mostly inhibitors | actives 2.8% (n = 360,000) | AID 720504; also: series mostly up to about 57 µM; nearly all actives have a fitted effect of over 65% in size
# A number is an active result; - = inactive; ? = inconclusive; . = not tested or not shown; [ ] = remark or other dose. In the library only some 12% were active in any assay of this set; here they are far more common. Unless noted, calls follow the shape of the dose curve; as a rule, active = well fitted curve in the direction sought with a large enough effect; inconclusive = small, poorly fitted or top-dose-only effect, or another doubt; inactive = no such curve, though single readings can be large; an effect the other way counts as inactive or inconclusive.
SMILES,JMJD2A Tudor inh,G9a inh,BAZ2B block,PI5P4Ka inh,HP1b chromo inh,PLK1 PBD block
Cc1nnc(SCCN2CCOCC2)n1C,1µM,35.5µM,?,-,?,-
CCc1ccccc1Nc1nc(N)nc(CSc2nnnn2C)n1,-,-,?,-,-,-
C[C@H](CO)N1C[C@H](C)[C@@H](CN(C)C(=O)NC2CCCCC2)Oc2ccc(NS(=O)(=O)c3cn(C)cn3)cc2C1=O,-,.,.,-,-,-
COc1ccc(OC)c(CNC(=O)c2ccc(NC(=O)c3nsc4ccccc34)cc2)c1,-,-,-,.,-,.
O=C(NC1CCCCC1)Oc1cc2oc(=O)sc2cc1Br,-,40µM,-,-,-,2.1µM
CS(=O)(=O)N1CCc2cc(-c3csc(NC(=O)Cc4ccccc4)n3)ccc21,-,14µM,-,.,-,-
COC(=O)COc1ccc(C2C(C(=O)OC)=C(C)NC3=C2C(=O)c2ccccc23)cc1OC (centres undefined),?,13µM,25µM,.,?,.
CCCCCCCC1=CC2=CC(=O)C(C)(OC(C)=O)C(=O)C2=CN1CCc1ccccc1 (centres undefined),.,40µM,?,.,.,.
N#CC1=C(N)N=C(SCc2ccccc2)C(C(N)=O)C12CCCCC2 (centres undefined),-,-[12.7 µM],?,.,-,-
COc1ccc(C2(C(=O)c3ccccc3)C(=O)c3ccccc3C2=O)cc1,35µM,.,22µM,-,?,12µM
N#Cc1c(C#N)c(O)c2ccccc2c1O,-,2µM,-,-,-,13µM
Cc1ccc(CNC(=O)CN(C(=O)N2CCN(C)CC2)S(=O)(=O)c2ccc(C)cc2)cc1,-,-,-,-,-,-
COCCn1c(=O)c(-c2ccc(F)cc2)nc2cnc(N3CCOCC3)nc21,.,-[0.501 µM],.,.,.,.
COc1ccc([N+](=O)[O-])cc1Nc1c2ccccc2nc2ccccc12,-,-,-,-,-,-
N#CCCn1c(=O)c(-c2cccs2)nc2cnc(N3CCOCC3)nc21,.,-[0.501 µM],.,.,.,.
O=C(CN(Cc1ccc(F)cc1)C(=O)c1csnn1)NC1CCCC1,-,-,-,-,-,-
Clc1cccc(CN2CCN(Cc3ccco3)CC2)c1,1.78µM,7.94µM,17.8µM,-,20µM,-
O=C(c1cccc([N+](=O)[O-])c1)N1CCN(C/C=C/c2ccccc2)CC1,-,-,-,-,-,-
CC1(C)CC[C@]2(C(=O)n3ccnc3)CC[C@]3(C)[C@H](C(=O)C=C4[C@@]5(C)C=C(C#N)C(=O)C(C)(C)[C@@H]5CC[C@]43C)[C@@H]2C1,?,.,.,?,-,1.7µM
O=C(O)c1ccccc1NS(=O)(=O)c1ccc(N/N=C/c2ccc(O)c(O)c2)c([N+](=O)[O-])c1,28µM,.,.,-96,14µM,?
O=C1C=C(O)CC(c2ccco2)C1 (centres undefined),56µM,?,?,-,-,?
O=C(c1ccc(NS(=O)(=O)c2cccc3cccnc23)cc1)N1CCCCC1,-,?,-,-,-,-
CCCOc1ccc(N2C(=O)CC(N3CCN(c4nc5ccccc5s4)CC3)C2=O)cc1 (centres undefined),-,45µM,-,-,-,-
O=C1/C(=C\c2ccc(-c3ccccc3Cl)o2)SC(=S)N1CC1CCCO1 (centres undefined),?,?,?,-,?,?
CCc1nc(SCC(=O)Nc2ccc(N(C)C)cc2)c2ccccc2n1,-,10µM,-,-,-,-
SMILES,JMJD2A Tudor inh,G9a inh,BAZ2B block,PI5P4Ka inh,HP1b chromo inh,PLK1 PBD block
O=C(Nc1nc(-c2ccccn2)cs1)c1ccc(F)c(S(=O)(=O)N2CCOCC2)c1,50µM,7.1µM,28µM,?,?,12µM
O=CC(O)C1OC(=O)C(O)C1O (centres undefined),22µM,.,.,?,?,?
CC(C)(C)c1ccc(OCc2ccc(C(=O)N/N=C/c3ccc(O)c(O)c3)cc2)cc1,?,?,31.6µM,-,?,-
Cc1ccccc1CN1CCNC(=O)C1CC(=O)NCCN1CCCCC1=O (centres undefined),-,79µM,-,-,-,-
N#Cc1c(N)nc2c3c(sc(=N)c2c1N)NC(=O)CC3c1ccccc1 (centres undefined),-,-,-,-87,-,-
C#CCOCCOCCOCCNc1nc(N2CCOCC2)nc(N2CCN(C(=O)[C@H](Cc3ccc(O)cc3)n3cc([C@@H](N)CC(C)C)nn3)CC2)n1,-,?,-,-,-,-
COc1ccc2c(C)cc(SCC(=O)Nc3nsc(-c4ccccc4C)n3)nc2c1,-,-,?,.,-,.
Cc1ccc(S(=O)(=O)N2CCN(c3nc(-c4ccc(F)cc4)nc4cc(Cl)ccc34)CC2)cc1,-,.,.,.,-,.
N#Cc1ccc(CN2CCC3(CC2)CCN(S(=O)(=O)c2ccccc2)CC3)cc1,.,-[12.7 µM],.,.,.,.
COc1ccccc1N1CCN(C(=O)c2sc3nc(C)nc(N4CCN(c5ccccn5)CC4)c3c2C)CC1,?,25µM,?,-,-,-
CN(CCCNC(=O)c1cn(C)c2ccc(S(=O)(=O)N(C)C)cc2c1=O)c1ccccc1,?,50µM,?,-,-,-
CCOC(=O)c1[nH]c2ccccc2c1NC(=S)Nc1ccccc1C,-,31.6µM,-,-,-,?
CN1CCc2nc3ccccc3c(C(=O)OCC(=O)N(CCC#N)c3ccccc3)c2C1,-,22µM,?,-,-,-
Cc1ccc(C)c(NC(=S)N/N=C/C(C)c2ccccc2)c1 (centres undefined),-,35µM,?,-,-,-
C=CCSc1nc(-c2ccccc2)c2cc(Cl)ccc2n1,-,-,-,-,-,-
O=C1c2cc(S(=O)(=O)NCCO)ccc2-c2ccc(S(=O)(=O)NCCO)cc21,-,-,-,-,-,-
COc1ccccc1NC(=O)c1c(NC(=O)c2ccco2)sc2c1CCC2,-,-,-,.,-,-
CN(C)CCn1nnnc1SCC1=C(C(=O)O)N2C(=O)[C@@H](NC(=O)Cc3csc(N)n3)[C@@H]2SC1,.,-[21.5 µM],.,.,.,.
Nc1ncnc(Sc2ncccn2)c1[N+](=O)[O-],-,?,79µM,-,-,?
O=C(N/N=C/c1cc(Br)c(O)c(Br)c1O)c1ccc2c(c1)OCCO2,40µM,?,45µM,-56,-,-
COc1ccc(OCC(=O)Nc2ccc3c(c2)nc2n3CCSC2)cc1,-,2µM,-,-,-,-
CCOC(=O)c1c(NC(=O)C(C)Oc2ccc(Cl)c(C)c2)sc2c1CCCC2 (centres undefined),-,3.2µM,-,.,-,.
CC(C)C[C@@H](CN)NC(=O)c1nc[nH]c1C(=O)N[C@@H](C)C(=O)CNC[C@H](C)NC(=O)c1nc[nH]c1C(=O)N[C@@H](CC(C)C)C(=O)O,50µM,.,.,-,-,?
COc1ccc(CN(C(=O)c2ccc(-c3ccccc3)[nH]2)C(C(=O)NC(C)(C)C)c2ccncc2)cc1 (centres undefined),40µM,?,?,-,-,-
Fc1ccc(CSc2nnc(-c3cccnc3)n2Cc2ccco2)cc1,-,50µM,-,-,-,-
C=CCN1C(=O)[C@@H]2Cc3c([nH]c4ccccc34)C(c3cc(OC)c(OC)c(OC)c3)N2C1=S (some centres undefined),-,?,-,-,-,-
O=C(COC(=O)c1ccccn1)Nc1cccc(Cl)c1Cl,-,50µM,?,-,-,-
CN(C)Cc1cc(C(F)(F)F)ccc1C(O)(c1ccccc1)c1ccccc1,-,.,.,-,-,-
Nc1ncnc(Sc2ccccc2)c1[N+](=O)[O-],-,-,-,-,-,-
Cc1ccc(C(=O)c2oc3ccccc3c2NC(=O)C(C)Oc2ccccc2Cl)cc1 (centres undefined),-,-,-,.,-,.
